Experimental data from PubChem BioAssay (NCATS).
Records with an inconclusive call do not appear. A call without a number means that no potency is given here. Unmarked numbers belong to inactive results. Activity calls are given as the source filed them. Calls follow the shape of the full dose curve; tested in HEK293 reporter line.

Test: qHTS for Inhibitors of the Functional Ribonucleoprotein Complex (vRNP) of Lassa (LASV) Arenavirus: LASV Primary Screen - GLuc reporter signal (AID 1347082); also: nearly all actives have a fitted effect of over 60% in size
Settings: LASV minigenome vRNP, Gaussia luciferase reporter; series mostly up to 57.5 µM

SMILES	Potency	activity change, negative = inhibition
O=C(NN1CCCC1)NS(=O)(=O)c1ccc(Cl)cc1	inactive	
Nc1c2c(nc3c1CCC3)CCCC2	inactive	
Cc1cccc(CN2CCN(C(c3ccccc3)c3ccc(Cl)cc3)CC2)c1 (centres undefined)	inactive	
C[C@@H]1CCC[C@H](C)N1CCCC(O)(c1ccccc1)c1ccccn1 (some centres undefined)	inactive	
CCCCN1CCCC1C(=O)Nc1c(C)cc(C)cc1C (centres undefined)	inactive	
COc1ccccc1N1CCN(CC(O)COc2cccc3ccccc23)CC1 (centres undefined)	inactive	
CCN(CC)CCOc1ccc(Cc2ccccc2)cc1	inactive	
CC(C)C(=O)Nc1cccc(C2CN3CCSC3=N2)c1 (centres undefined)	inactive	
C/C=C/c1ccc(O)c(OC)c1	inactive	
COc1ccc2c(c1)c(CC(=O)O)c(C)n2C(=O)c1ccc(Cl)cc1	inactive	
CCCCNc1ccc(C(=O)OCCN(CC)CC)cc1	inactive	
O=C(O)c1cn(-c2ccc(F)cc2)c2cc(N3CCNCC3)c(F)cc2c1=O	inactive	
COC(=O)[C@H]1[C@H]2C[C@@H]3c4[nH]c5cc(OC)ccc5c4CCN3C[C@H]2C[C@@H](OC(=O)COc2ccc(OC)cc2)[C@@H]1OC	inactive	
O=C(COc1ccc(Cl)cc1)N1CCN(Cc2ccc3c(c2)OCO3)CC1	inactive	
Cc1ncc([N+](=O)[O-])n1C	inactive	
c1ccc(CCNc2nc(-c3ccccc3)cs2)cc1	inactive	
Cc1cc(N)c2cc(NC(=O)Nc3ccc4nc(C)cc(N)c4c3)ccc2n1	inactive	
CCc1cccc2c3c([nH]c12)C(CC)(CC(=O)O)OCC3 (centres undefined)	inactive	
CN(C)CCCN1c2ccccc2Sc2ccccc21	inactive	
Cc1c(F)cc2c(=O)c(C(=O)O)cn3c2c1CCC3C (centres undefined)	inactive	

SMILES	Potency	activity change, negative = inhibition
OC1C(O)C(O)C(O)C(O)C1O (centres undefined)	inactive	
C[C@@]12CCC[C@H]1[C@@H]1CC[C@H]3C[C@@H](O)CC[C@]3(C)[C@H]1CC2	inactive	
CCOC(=O)C(C#N)=C(c1ccccc1)c1ccccc1	inactive	
CCOC(=O)c1c(N)sc2c1CCN(Cc1ccccc1)C2	inactive	
Cc1cc(C(C)(C)C)cc(C)c1CC1=NCCN1	inactive	
CCN(CC)CCOC(=O)C(c1ccccc1)c1ccccc1	inactive	
Cc1cn([C@H]2C[C@H](F)[C@@H](CO)O2)c(=O)[nH]c1=O	inactive	
CCOC(=O)[C@H](CCc1ccccc1)N[C@H]1CS[C@H](c2cccs2)CN(CC(=O)O)C1=O	inactive	
OC(C#CCN1CCCC1)(c1ccccc1)c1ccccc1	inactive	
CCC(=O)c1ccc(O)cc1	inactive	
CN1Cc2c(N)cccc2C(c2ccccc2)C1 (centres undefined)	inactive	
Nc1ccc(C(=O)N2CC3CC(CN(Cc4ccccc4)C3)C2)cc1	inactive	
Cc1ccc(Cl)c(OCC(O)CNC(C)(C)C)c1 (centres undefined)	inactive	
CCCCOC(=O)CCCCCCCCC(=O)OCCCC	inactive	
N#Cc1cc(NC(=O)C(=O)O)c(Cl)c(NC(=O)C(=O)O)c1	inactive	
C/C(=C(\CCOP(=O)(O)O)SC(=O)c1ccccc1)N(C=O)Cc1cnc(C)nc1N		1.78% [at 5.82 µM]
Cc1cccc(Nc2cc(Cl)nc(SCC(=O)O)n2)c1C	inactive	
O=C1c2cccc(O)c2C(=O)c2c(O)cccc21	inactive	
C=C1C[C@H]2[C@@H]3C=C(C)C4=CC(=O)CC[C@]4(C)[C@H]3CC[C@]2(C)[C@@]1(OC(C)=O)C(C)=O	inactive	
